Hit rate of the full screen: of about 100,000 compounds, about 4,200 (4.2%) were called active. For the sample, actives were picked, then their nearest neighbours and some compounds at random. Values without a mark were called inactive.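 How the source made its calls: active means single-dose well whose peak fluorescence ratio is a statistical outlier from its plate by either plate-standardised score or position-corrected B-score; inactive means the rest.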
target: Voltage-dependent T-type calcium channel subunit alpha-1H (Homo sapiens) (UniProt O95180); assay: Cav3.2 calcium influx blockers – cell-based, Fluo-4 calcium fluorescence, FDSS, MLSMR library, primary screen (AID 449739); conditions: Cav3.2-expressing cells, at 10 µM, active compounds read low
Sequence (O95180 whole entry, looked up): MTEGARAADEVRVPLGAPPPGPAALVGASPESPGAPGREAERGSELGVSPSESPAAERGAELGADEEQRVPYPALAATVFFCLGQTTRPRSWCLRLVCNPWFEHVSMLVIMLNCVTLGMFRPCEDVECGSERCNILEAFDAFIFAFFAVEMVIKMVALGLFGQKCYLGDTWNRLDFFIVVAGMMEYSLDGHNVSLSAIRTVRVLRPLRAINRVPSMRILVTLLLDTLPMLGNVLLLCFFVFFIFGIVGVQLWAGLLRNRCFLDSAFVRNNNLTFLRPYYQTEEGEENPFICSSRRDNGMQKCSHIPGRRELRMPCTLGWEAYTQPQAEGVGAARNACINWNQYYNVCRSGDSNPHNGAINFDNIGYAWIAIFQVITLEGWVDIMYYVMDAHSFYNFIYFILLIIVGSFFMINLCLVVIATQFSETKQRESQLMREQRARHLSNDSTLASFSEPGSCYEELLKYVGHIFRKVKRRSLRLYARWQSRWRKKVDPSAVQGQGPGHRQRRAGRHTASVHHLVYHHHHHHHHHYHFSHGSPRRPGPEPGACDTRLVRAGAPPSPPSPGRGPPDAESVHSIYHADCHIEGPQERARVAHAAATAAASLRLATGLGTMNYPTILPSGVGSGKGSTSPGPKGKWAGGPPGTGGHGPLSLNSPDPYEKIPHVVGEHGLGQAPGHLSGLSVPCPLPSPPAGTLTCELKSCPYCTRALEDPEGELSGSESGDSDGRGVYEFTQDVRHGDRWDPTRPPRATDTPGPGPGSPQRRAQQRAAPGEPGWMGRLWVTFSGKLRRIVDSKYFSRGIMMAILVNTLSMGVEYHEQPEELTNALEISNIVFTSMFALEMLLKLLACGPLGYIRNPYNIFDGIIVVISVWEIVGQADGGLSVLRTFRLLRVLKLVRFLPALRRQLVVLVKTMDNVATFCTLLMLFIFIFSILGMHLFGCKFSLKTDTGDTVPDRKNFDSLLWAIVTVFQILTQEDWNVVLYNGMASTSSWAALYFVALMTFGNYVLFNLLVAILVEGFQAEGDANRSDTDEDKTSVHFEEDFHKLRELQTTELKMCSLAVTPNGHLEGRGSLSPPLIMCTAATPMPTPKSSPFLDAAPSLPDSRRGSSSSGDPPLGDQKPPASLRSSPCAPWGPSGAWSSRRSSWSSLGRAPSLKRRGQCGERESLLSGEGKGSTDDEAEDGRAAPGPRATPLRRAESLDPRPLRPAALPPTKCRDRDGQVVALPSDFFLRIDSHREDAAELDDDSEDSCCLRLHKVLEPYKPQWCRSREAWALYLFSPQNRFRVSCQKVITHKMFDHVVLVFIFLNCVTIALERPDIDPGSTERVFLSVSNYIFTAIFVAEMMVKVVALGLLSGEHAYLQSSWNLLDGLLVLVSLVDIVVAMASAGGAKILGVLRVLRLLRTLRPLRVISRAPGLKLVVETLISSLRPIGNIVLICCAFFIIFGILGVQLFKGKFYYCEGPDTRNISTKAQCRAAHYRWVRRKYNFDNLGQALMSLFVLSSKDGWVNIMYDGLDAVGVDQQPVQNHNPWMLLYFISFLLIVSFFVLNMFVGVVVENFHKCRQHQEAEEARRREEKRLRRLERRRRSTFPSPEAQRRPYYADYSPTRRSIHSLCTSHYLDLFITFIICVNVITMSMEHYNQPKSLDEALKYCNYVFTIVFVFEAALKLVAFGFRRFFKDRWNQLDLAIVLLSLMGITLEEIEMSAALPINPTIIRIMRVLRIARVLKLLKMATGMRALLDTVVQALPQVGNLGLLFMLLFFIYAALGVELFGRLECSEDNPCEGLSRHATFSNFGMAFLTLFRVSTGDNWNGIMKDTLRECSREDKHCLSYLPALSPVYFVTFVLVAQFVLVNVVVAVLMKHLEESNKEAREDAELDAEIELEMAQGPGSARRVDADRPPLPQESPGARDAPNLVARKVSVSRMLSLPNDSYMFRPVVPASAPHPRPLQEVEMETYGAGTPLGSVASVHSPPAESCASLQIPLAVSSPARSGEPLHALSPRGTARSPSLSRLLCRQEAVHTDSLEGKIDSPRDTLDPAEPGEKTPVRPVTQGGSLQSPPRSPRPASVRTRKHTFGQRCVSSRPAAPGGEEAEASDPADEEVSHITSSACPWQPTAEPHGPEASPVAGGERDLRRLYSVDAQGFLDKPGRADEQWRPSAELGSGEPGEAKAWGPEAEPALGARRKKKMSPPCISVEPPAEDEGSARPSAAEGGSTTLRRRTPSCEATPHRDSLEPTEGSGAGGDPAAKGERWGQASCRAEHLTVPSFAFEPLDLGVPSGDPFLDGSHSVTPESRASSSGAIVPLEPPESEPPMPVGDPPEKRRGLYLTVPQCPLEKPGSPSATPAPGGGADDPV

| Structure (SMILES) | B-score |
| --- | --- |
| c1cnc(Nc2nc(-c3ccc4ccccc4c3)cs2)nc1 | 0.515 |
| NCCCC[C@@H]1NC(=O)[C@H](CCC(=O)O)NC(=O)c2cc([N+](=O)[O-])cc(I)c2NCC[C@@H](C(N)=O)NC1=O | 0.612 |
| COC(=O)c1ccccc1OCC(=O)N1CCN(c2ccc(Cl)cc2)CC1 | -1.9 |
| Cc1ccc(N2C(=O)C(Cc3ccccc3)NC2=S)cc1 (stereo unspecified) | 0.262 |
| CS(=O)(=O)N(CC(=O)N1CCN(Cc2ccc3c(c2)OCO3)CC1)c1ccc2c(c1)OCO2 | 1.42 |
| CCOC(=O)C1Cn2c(nc3c(c2=O)C(C)(CC)Cc2ccccc2-3)S1 (stereo unspecified) | -9.41 (active) |
| Cc1ccccc1-c1nnc(SCC(=O)NCc2ccc3c(c2)OCO3)n1C | 0.345 |
| CC(=O)N1CCN(C(=O)Nc2cccc(C(F)(F)F)c2)CC1 | 0.454 |
| CC(C)(C)n1nnnc1C(c1ccc(Cl)cc1)N1CCSCC1 (stereo unspecified) | -2.81 (active) |
| Cn1ccnc1-c1nnn(-c2ccc(F)cc2)n1 | -0.241 |
| O=C(NCCCCc1ccccc1)C1CC(c2ccc([N+](=O)[O-])cc2)=NO1 (stereo unspecified) | -2.65 |
| COC(=O)c1ccc(NC(=O)Nc2ccc(C)cc2)cc1 | 0.0358 |
| CS(=O)(=O)n1nc(-c2ccccc2)nc1NCc1ccco1 | 0.406 |
| CC(C)(C)NS(=O)(=O)c1ccc(NC(=O)NC2CCCCC2)cc1 | -0.833 |
| CCCNC(=S)NC1CC2CCCC(C1)N2CC(C)C (stereo unspecified) | 1.82 |
| Cc1ccc(C)c(NC(=O)C2CC(=O)N(C(C)C)C2)c1 (stereo unspecified) | -0.00724 |
| COc1ccc(OC)c(C(=O)c2coc3ccc(OC)cc23)c1 | -3.61 (active) |
| CCO[C@@H]1OC(C(N)=O)=C[C@H](c2ccc(Br)cc2)[C@H]1CCCO | 0.335 |
| COCCCn1c(SCC(=O)Nc2ccccc2)nnc1-c1ccncc1 | -1.03 |

| Structure (SMILES) | B-score |
| --- | --- |
| NC(=O)C1=C[C@H](c2csc3ccccc23)C[C@H](OCc2ccc(CO)cc2)O1 | 0.00737 |
| COc1ccc(N2CCN(C(=O)CCc3nc(-c4ccc(C)cc4)no3)CC2)cc1 | -3.49 (active) |
| COc1ccccc1NC(=O)CSc1nnc(-c2ccoc2C)n1CCc1ccccc1 | -2.79 |
| CC1=CC(C)(C)N(C(=O)CSc2nnc(-c3ccccc3)o2)c2ccc(C)cc21 | -4.16 (active) |
| O=S(=O)(O)c1nc2ccccc2n1Cc1ccc(Cl)cc1 | -0.194 |
| O=C(c1cccs1)N1CCN(Cc2ccc3c(c2)OCO3)CC1 | 0.274 |
| COc1ccccc1C(=O)Nc1ccc(NC(=O)c2ccco2)c(C)c1 | -5.24 (active) |
| COc1ccc(CCNC(=O)c2ccco2)cc1 | 0.807 |
| COc1cc2c(cc1O)[C@H](Cc1ccc(Oc3cc(C[C@@H]4NCCc5cc(OC)c(O)cc54)ccc3O)cc1)NCC2 | 0.142 |
| COc1ccc2c(c1)CC[C@@H]1[C@@H]2CC[C@]2(C)C(=O)CC[C@@H]12 | -0.311 |
| Cc1ccc2c(c1)N(CC(=O)N(Cc1ccccn1)Cc1ccco1)C(=O)C(C(C)C)O2 (stereo unspecified) | -6.96 (active) |
| C#CCOCCOCCOCCNc1nc(N2CCN(C(=O)[C@H](Cc3ccc(O)cc3)n3cc(C(N)CC(C)C)nn3)CC2)nc(N2CCN(C(=O)[C@H](CCC(=O)O)n3cc(C(N)[C@H](C)CC)nn3)CC2)n1 (stereo partly specified) | -0.0524 |
| Cn1cccc1Cc1nnc(SCC(=O)NCCc2ccccc2)n1-c1ccc(F)cc1 | -2.55 |
| c1ccc(-c2ccnc3nc(-n4cccc4)nn23)cc1 | 0.354 |
| CCn1nc(C)c(NC(=O)/C=C/c2ccc(OC)c(COc3ccc(Br)cc3)c2)c1C | -3.94 (active) |
| COCOc1cc(O)c(C(=O)/C=C/c2ccc(OCOC)c(OCOC)c2)c(OCOC)c1 | 0.785 |
| CC(C)[C@@H]1NC(=O)c2cc([N+](=O)[O-])cc(I)c2NCCC[C@@H](C(=O)NC(CC(=O)O)C(N)=O)NC(=O)[C@H](CO)NC1=O (stereo partly specified) | 0.105 |
| O=C(NC1(C(F)(F)F)N=C2SCCN2C1=O)c1ccco1 (stereo unspecified) | 0.645 |
| CSc1ccc(S(=O)(=O)Nc2cccc(F)c2)cc1 | -4.09 (active) |

| Structure (SMILES) | B-score |
| --- | --- |
| COC(=O)CNC(=O)c1ccccc1[N+](=O)[O-] | 2.22 |
| COC(=O)c1nc(NC(=O)c2ccc(Cl)cc2)n[nH]1 | 1.01 |
| Cc1ccc(S(=O)(=O)N(CC(=O)N2CCc3ccccc3C2)c2cccc(Cl)c2)cc1 | -5.57 (active) |
| Cc1ccc(S(=O)(=O)NCC(=O)N2CCN(c3ccccn3)CC2)cc1 | 0.189 |
| CC(C)N(c1ccccc1)c1ncnc(NCCC(=O)O)c1[N+](=O)[O-] | 0.156 |
| O=c1[nH]snc1-c1c(Cl)cccc1Cl | 0.688 |
| Cc1nn(-c2ccccc2)c(C)c1C(=O)OCC(=O)NC(=O)NC1CCCCC1 | -5.85 (active) |
| CCS(=O)(=O)c1ccc2oc(SCC(=O)N3c4ccccc4CC3C)nc2c1 (stereo unspecified) | 0.393 |
| O=C(CSCc1ccc(Cl)cc1)N1CCN(Cc2ccc3c(c2)OCO3)CC1 | -5.77 (active) |
| CCCCCCNS(=O)(=O)c1ccccc1Br | -1.42 |
| COc1cnc(SCc2ccc(Cl)c(Cl)c2)nc1Cl | -1.35 |
| CCC(=O)OCc1c(C(F)(F)F)nn(C)c1Oc1cccc(C(F)(F)F)c1 | -5.08 (active) |
| CC(C)=CCc1c(O)c(CC=C(C)C)c2occ(-c3ccc(O)cc3)c(=O)c2c1O | -0.844 |
| Cc1[nH]n(-c2ccc(Cl)cc2)c(=O)c1/C=N/n1c(C)nc2ccccc2c1=O | -2.58 |
| CCN1C(=O)N[C@@H](c2ccccc2)[C@H](C(C)=O)[C@H]1C | 0.0204 |
| O=C(/C=C\NCC(=O)c1ccccc1)c1ccccc1 | 0.368 |
| COc1cc(/C=N\NC(=O)CNC(=O)c2cccc([N+](=O)[O-])c2)ccc1O | 0.194 |
| COC(=O)c1cccc(NC(=O)CSc2nc(C)cc(=O)[nH]2)c1 | 0.842 |
